Data reported in the supplement of paper PMC12808144.

system: Mel-DCC-11; assay: cell viability relative to DMSO control (fraction of DMSO control); higher = less cytotoxic, active = 0.5 or less; details: 1 µM; 120 h
In short: (§1)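 Three cell types were screened against 315 approved anti-cancer drugs from TargetMol, acoustically pre-spotted in 384-well plates at 1 µM in duplicate over 120 h: NHEM-hTERT immortalized melanocytes (2500/well), patient-derived Mel-DCC-11 and its resistant subline Mel-DCC-11-R (both 1500/well), all in 40 µl per well. The subline was tested alone and with 8 µM of its selecting drug. Viability, measured by luminescence, was normalised to vehicle controls and averaged across duplicates, with ATPlite 1step as the readout.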

SMILES	cell viability
COc1cc([C@@H]2c3cc4c(cc3[C@@H](O[C@@H]3O[C@@H]5CO[C@@H](c6cccs6)O[C@H]5[C@H](O)[C@H]3O)[C@H]3COC(=O)[C@H]23)OCO4)cc(OC)c1O [Teniposide]	1.16 (inactive)
C/C=C1/NC(=O)[C@H]2CSSCC/C=C/[C@H](CC(=O)N[C@H](C(C)C)C(=O)N2)OC(=O)[C@H](C(C)C)NC1=O [Romidepsin]	0.0954 (active)
Nc1nc(Cl)nc2c1ncn2[C@H]1C[C@H](O)[C@@H](CO)O1 [Cladribine]	0.402 (active)
O=C(NC(Cc1cc(=O)[nH]c2ccccc12)C(=O)O)c1ccc(Cl)cc1 (stereo unspecified) [Rebamipide]	1.15 (inactive)
COc1cc(N2CCC(N3CCN(C)CC3)CC2)ccc1Nc1ncc(Cl)c(Nc2ccccc2P(C)(C)=O)n1 [Brigatinib]	0.988 (inactive)
COc1ccc2cc1Oc1ccc(cc1)C[C@H]1c3cc(c(OC)cc3CCN1C)Oc1c(OC)c(OC)cc3c1[C@H](C2)N(C)CC3 [Tetrandrine]	0.653 (inactive)
O=C(O)C1CSCN1 (stereo unspecified) [Thioproline]	1.09 (inactive)
Nc1[nH]c(=O)ncc1F [Fluorocytosine]	1.16 (inactive)
Nc1nc(F)nc2c1ncn2[C@@H]1O[C@H](CO)[C@@H](O)[C@@H]1O [Fludarabine]	1.15 (inactive)
CCCc1cc(C)[nH]c(=O)c1CNC(=O)c1cc(-c2ccnc(N3CCN(C)CC3)c2)cc2c1cnn2C(C)C	1.45 (inactive)

system: NHEM-hTERT; assay: as above; details: 1 µM; 120 h
In short: as §1

SMILES	cell viability
C#Cc1cccc(Nc2ncnc3cc(OCCOC)c(OCCOC)cc23)c1 [Erlotinib]	1.02 (inactive)
N.N.O=C([O-])C[O-].[Pt+2] [Nedaplatin]	1.08 (inactive)
S=c1nc[nH]c2nc[nH]c12 [Mercaptopurine]	1.07 (inactive)
C=CC(=O)Nc1cccc(Nc2nc(Nc3ccc(N4CCN(C(C)=O)CC4)cc3OC)ncc2C(F)(F)F)c1 [Rociletinib]	0.71 (inactive)
CC(/C=C/C=C(\C)C(=O)O[C@@H]1O[C@H](CO[C@@H]2O[C@H](CO)[C@@H](O)[C@H](O)[C@H]2O)[C@@H](O)[C@H](O)[C@H]1O)=C\C=C\C=C(C)\C=C\C=C(/C)C(=O)O[C@@H]1O[C@H](CO[C@@H]2O[C@H](CO)[C@@H](O)[C@H](O)[C@H]2O)[C@@H](O)[C@H](O)[C@H]1O [Crocin]	1.12 (inactive)
Nc1nc(=O)c2c([nH]1)NCC(CNc1ccc(C(=O)N[C@@H](CCC(=O)[O-])C(=O)[O-])cc1)N2C=O.[Ca+2] (stereo partly specified) [Calcium folinate]	1.16 (inactive)
O=c1ccn([C@@H]2O[C@H](CO)[C@@H](O)[C@H]2O)c(=O)[nH]1 [Uridine]	1.05 (inactive)
CC[C@]1(O)C[C@H]2CN(CCc3c([nH]c4ccccc34)[C@@](C(=O)OC)(c3cc4c(cc3OC)N(C=O)[C@H]3[C@@](O)(C(=O)OC)[C@H](OC(C)=O)[C@]5(CC)C=CCN6CC[C@]43[C@@H]65)C2)C1.O=S(=O)(O)O [Vincristine sulfate]	0.642 (inactive)
NC(=O)NO [Hydroxyurea]	1.1 (inactive)
CC1(C)O[C@H]2CC(=O)OC[C@]23[C@H]2CC[C@@]4(C)[C@H](c5ccoc5)OC(=O)[C@H]5O[C@]54[C@]2(C)C(=O)C[C@@H]13 [Limonin]	1.21 (inactive)
Nc1ccn([C@@H]2O[C@H](CO)[C@@H](O)[C@@H]2O)c(=O)n1 [Cytarabine]	0.886 (inactive)
CO[C@H]1C(=O)[C@]2(C)[C@@H](OC)C[C@H]3OC[C@@]3(OC(C)=O)[C@H]2[C@H](OC(=O)c2ccccc2)[C@]2(O)C[C@H](OC(=O)[C@H](O)[C@@H](NC(=O)OC(C)(C)C)c3ccccc3)C(C)=C1C2(C)C [Cabazitaxel]	0.692 (inactive)
CCCCc1nc2cc(/C=C/C(=O)NO)ccc2n1CCN(CC)CC [Pracinostat]	0.747 (inactive)
CNNCc1ccc(C(=O)NC(C)C)cc1.Cl [Procarbazine hydrochloride]	1.13 (inactive)
Nc1nc(=O)c2c([nH]1)NC[C@H](CNc1ccc(C(=O)N[C@@H](CCC(=O)[O-])C(=O)[O-])cc1)N2C=O.[Ca+2] [Calcium Levofolinate]	1.02 (inactive)
COC(=O)c1cc(OC)c2c(c1-c1c(CO)cc(OC)c3c1OCO3)OCO2 [Bicyclol]	1.12 (inactive)
O=C(Nc1c(Cl)cncc1Cl)c1ccc(OC(F)F)c(OCC2CC2)c1 [Roflumilast]	0.841 (inactive)
CCc1ccc(CCOc2ccc(CC3SC(=O)NC3=O)cc2)nc1.Cl (stereo unspecified) [Pioglitazone hydrochloride]	1.09 (inactive)

SMILES	cell viability
C.CCN(CC)CCCC(C)Nc1ccnc2cc(Cl)ccc12.O=P(O)(O)O.O=P(O)(O)O (stereo unspecified) [Chloroquine diphosphate]	1.27 (inactive)
CN(C)c1nc(N(C)C)nc(N(C)C)n1 [Altretamine]	0.945 (inactive)
CN(Cc1cnc2nc(N)nc(N)c2n1)c1ccc(C(=O)N[C@@H](CCC(=O)O)C(=O)O)cc1 [Methotrexate]	0.976 (inactive)
Nc1ccccc1NC(=O)c1ccc(CNc2nccc(-c3cccnc3)n2)cc1 [Mocetinostat]	0.55 (inactive)
COc1cc2nccc(Oc3ccc(NC(=O)Nc4cc(C)on4)c(Cl)c3)c2cc1OC [Tivozanib]	1.09 (inactive)
Cc1nc(Nc2ncc(C(=O)Nc3c(C)cccc3Cl)s2)cc(N2CCN(CCO)CC2)n1 [Dasatinib]	0.513 (inactive)
COc1cc2nccc(Oc3ccc(NC(=O)C4(C(=O)Nc5ccc(F)cc5)CC4)cc3)c2cc1OC.O=C(O)C[C@H](O)C(=O)O	0.932 (inactive)
CC[C@@H](CO)NCCN[C@@H](CC)CO.Cl.Cl [Ethambutol dihydrochloride]	1.2 (inactive)
COc1cc([C@@H]2c3cc4c(cc3[C@@H](O[C@@H]3O[C@@H]5CO[C@@H](c6cccs6)O[C@H]5[C@H](O)[C@H]3O)[C@H]3COC(=O)[C@H]23)OCO4)cc(OC)c1O [Teniposide]	0.746 (inactive)
C/C=C1/NC(=O)[C@H]2CSSCC/C=C/[C@H](CC(=O)N[C@H](C(C)C)C(=O)N2)OC(=O)[C@H](C(C)C)NC1=O [Romidepsin]	0.0685 (active)
Nc1nc(Cl)nc2c1ncn2[C@H]1C[C@H](O)[C@@H](CO)O1 [Cladribine]	0.592 (inactive)
O=C(NC(Cc1cc(=O)[nH]c2ccccc12)C(=O)O)c1ccc(Cl)cc1 (stereo unspecified) [Rebamipide]	1 (inactive)
COc1cc(N2CCC(N3CCN(C)CC3)CC2)ccc1Nc1ncc(Cl)c(Nc2ccccc2P(C)(C)=O)n1 [Brigatinib]	0.91 (inactive)
COc1ccc2cc1Oc1ccc(cc1)C[C@H]1c3cc(c(OC)cc3CCN1C)Oc1c(OC)c(OC)cc3c1[C@H](C2)N(C)CC3 [Tetrandrine]	1.25 (inactive)
O=C(O)C1CSCN1 (stereo unspecified) [Thioproline]	1.17 (inactive)
Nc1[nH]c(=O)ncc1F [Fluorocytosine]	1.04 (inactive)
Nc1nc(F)nc2c1ncn2[C@@H]1O[C@H](CO)[C@@H](O)[C@@H]1O [Fludarabine]	0.934 (inactive)
CCCc1cc(C)[nH]c(=O)c1CNC(=O)c1cc(-c2ccnc(N3CCN(C)CC3)c2)cc2c1cnn2C(C)C	1.01 (inactive)
